Screening results deposited in PubChem by The Scripps Research Institute Molecular Screening Center.
PAFAH1B2 inh: inhibitors of human PAFAH1B2; inhibition, % at 3.39 µM; 340,000 tested, 1.2% active; recombinant PAFAH1B2, FP-rhodamine activity probe, fluorescence polarization; P68402;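 active means inhibition above the mean of all tested compounds plus 3 SD, cut at about 24% in these data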;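 further: 0% = enzyme with DMSO and 100% = wells lacking PAFAH1B2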
Target sequence (P68402 whole entry, looked up): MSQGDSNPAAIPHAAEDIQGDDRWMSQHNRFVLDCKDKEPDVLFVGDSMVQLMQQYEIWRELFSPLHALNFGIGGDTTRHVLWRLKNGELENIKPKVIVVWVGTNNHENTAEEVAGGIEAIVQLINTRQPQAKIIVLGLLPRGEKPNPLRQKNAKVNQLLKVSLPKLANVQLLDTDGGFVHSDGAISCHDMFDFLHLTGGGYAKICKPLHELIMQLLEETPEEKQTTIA
E coli Lon inh: E. coli protease La inhibition | inhibition, % at 7.94 µM | purified E. coli Lon protease, fluorescence polarization | 360,000 tested, 0.42% active | P0A9M0; in the data active means inhibition above about 13%, passing the limit was not always enough;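 further: 0% = enzyme with probe and DMSO and 100% = no enzyme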
PAFAH1B3 inh: inhibitors of human PAFAH1B3; Q15102; recombinant PAFAH1B3, FP-rhodamine probe, fluorescence polarization; inhibition, % at 3.39 µM; 340,000 tested, 0.28% active;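 active means inhibition above the screen-wide average of all tested compounds plus 3 SD, cut at about 25% in these data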;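 further: 0% = enzyme with DMSO only and 100% = wells lacking PAFAH1B3 protein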
Target sequence (Q15102 whole entry, looked up): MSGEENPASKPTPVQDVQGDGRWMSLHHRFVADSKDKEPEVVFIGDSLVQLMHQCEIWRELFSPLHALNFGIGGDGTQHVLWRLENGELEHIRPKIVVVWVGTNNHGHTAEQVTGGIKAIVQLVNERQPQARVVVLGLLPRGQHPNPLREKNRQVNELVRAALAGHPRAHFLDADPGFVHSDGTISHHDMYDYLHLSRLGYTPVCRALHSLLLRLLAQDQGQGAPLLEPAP
Rin1 Abl inh: human Rin1-Abl interaction inhibition | TR-FRET Rin1/Abl binding, biochemical | inhibition, % at 7.35 µM | 360,000 tested, 0.4% active | AID 588664 | P00519+Q13671; in the data active means inhibition above about 5%, passing the limit was not always enough
PAFAH2 FP inh: inhibitors of human PAFAH2. Q99487. recombinant PAFAH2, FP-rhodamine activity probe, fluorescence polarization. inhibition, % at 3.39 µM. 340,000 tested, 0.99% active. AID 492956;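 active means inhibition above the mean over all tested compounds plus 3 SD, cut at about 30% in these data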;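 further: inhibitors block probe labeling of enzyme so polarization drops; 0% = enzyme with DMSO and 100% = wells lacking PAFAH2 protein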
pPAFAH inh: inhibitors of human plasma PAF acetylhydrolase (pPAFAH); Q13093; recombinant pPAFAH, FP-rhodamine probe fluorescence polarization; 330,000 tested, 1.5% active; inhibition, % at 3.39 µM;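 active means inhibition above the mean inhibition across the screen plus 3 SD, cut at about 25% in these data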;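 further: inhibitors block binding of the rhodamine activity-based probe so polarization drops; 0% = enzyme with DMSO and 100% = wells lacking pPAFAH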
Rin1 Abl conf: confirmation of inhibitors of human Rin1-Abl interaction | shares compounds with Rin1 Abl inh | TR-FRET Rin1-Abl binding, purified proteins | inhibition, % at 7.35 µM | 1,300 tested, 49% active | AID 602124
GFP quencher: counter-screen for Rin1-Abl inhibitors: GFP fluorescence quenchers; shares compounds with Rin1 Abl inh; inhibitors/quenchers counterscreen; inhibition, % at 6.75 µM; 1,300 tested, 8.5% active;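 further: ABL1-eGFP fusion protein alone without its partner RIN1-SBP; 0% = protein with vehicle and 100% = wells lacking protein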
GFP quench dose: counter-screen for Rin1-Abl inhibitors: GFP quenchers, dose response. GFP fluorescence interference/quenching counterscreen. IC50, µM. shares compounds with Rin1 Abl inh. 230 tested, under 10 active; call rule not given here;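 further: ABL1-eGFP fusion protein alone without its RIN1 binding partner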
* hit, by the source's call; / = no result shown. Compounds with a hit are over-represented: about 3.1% of the library has one in this group of screens. Unless noted, no stated cut-off is given here; in the data, active means inhibition above about 6.5%; inactive means the rest.

SMILES	PAFAH1B2 inh	E coli Lon inh	PAFAH1B3 inh	Rin1 Abl inh	PAFAH2 FP inh	pPAFAH inh	Rin1 Abl conf	GFP quencher	others
COC(=O)Nc1csc2c1NC(=O)CCCC2	17	2	-2	43*	9	-5	44*	-1	GFP quench dose=>68
COC(OC)c1ccc(C#N)c(=O)[nH]1	8	-1	0	2	2	-3	/	/
C#CCOCCOCCOCCNc1nc(N2CCN(C(=O)CCCCCCCCCCNC(=O)Cn3cc(CCCCCN)nn3)CC2)nc(N2CCN(C(=O)CCCCCCCCCCNC(=O)[C@@H](CCSC)n3cc(CCO)nn3)CC2)n1	1	6	1	14*	1	2	13*	0
COC(=O)CCSCc1cn2cc(Cl)ccc2n1	3	-5	3	39*	6	-4	44*	1	GFP quench dose=>68
Cc1ccc(C(=O)N2CCCCCC2)cc1S(=O)(=O)Nc1ccccc1	14	-12	-6	3	9	/	/	/
COc1cccc(Cn2nnc(C(=O)NCc3ccc4c(c3)OCO4)c2N)c1	-1	-5	2	9.1*	3	3	7.3*	-1
O=C(Nc1ccc(C(=O)N2CCCC2)cc1)C1CCCCC1	0	-8	-4	2	0	/	/	/
CC(C)CNC1=CC(=O)CC(c2ccco2)C1 (configuration not stated)	5	19	3	5.9*	18	10	0	4
O=C(CCC1CCN(Cc2nccs2)CC1)Nc1ccccc1	/	8	/	2	/	/	/	/
C#CCNc1cc(-c2ccccc2)nc2ncnn12	3	5	5	0	-31	3	/	/
COc1ccccc1CNC(=O)CSc1nnc2ccc(-c3cccnc3)nn12	-1	3	1	13*	-5	10	17*	-1	GFP quench dose=>68
CCC1(CC)C(=O)C2=C3C1[C@H](C(=O)OC)C=C(C(=O)OC)C[C@H]3n1c(=O)n(-c3ccccc3)c(=O)n1[C@H]2C (some centres not stated)	1	0	9	24*	1	2	23*	2	GFP quench dose=>68
CC(C)(C)OC(=O)N(CCc1ccccc1)Cc1ccccc1OCc1cccc(NC(=O)/C=C/c2ccccc2)c1	-12	5	-19	-5	-49	/	/	/
Cc1ccc(C)c(NC(=O)C2C3C=CC(O3)C2C(=O)O)c1 (configuration not stated)	0	-2	12	7.6*	3	/	0	0
O=C(Nc1ccc(S(=O)(=O)NCc2ccccc2)cc1)c1ccc(Br)o1	-1	3	6	-1	-9	3	/	/
COc1ccc(N2CCN(C(=O)CSc3nnc(-c4cccnc4)n3-c3ccccc3)CC2)cc1	-4	-5	-7	8.1*	-4	6	5	0
COc1ccc(N2C[C@H](Cc3ccccc3)[C@@H](CC(=O)Nc3ccccc3)C2=O)cc1	/	-14	/	1	/	/	/	/
O=C(CC1C(=O)NCCN1Cc1c(F)cccc1Cl)NCCCOc1cccnc1 (configuration not stated)	3	6	12	14*	1	2	12*	-1
Cc1csc2c(NC3CCN(Cc4ccccc4)CC3)ncnc12	10	1	9	5.6*	6	0	0	0
CC(=O)Nc1ccc(NC(=O)COC(=O)c2ccco2)cc1	-3	-1	7	4	3	2	/	/
COCCN(CCOC)S(=O)(=O)c1ccc(NC(=O)c2cnccn2)cc1	6	-2	9	-2	-8	-2	/	/
COc1ccccc1CNc1nc(NCCN2CCNC2=O)c2sccc2n1	/	0	/	12*	/	/	6.9*	-1
O=C(Nc1ccc(N2CCOCC2)cc1)C1(S(=O)(=O)c2ccccc2)CC1	2	-4	1	-5	6	-3	/	/
COc1ccc(CN(C(C)=O)c2cc(C)c([N+](=O)[O-])cc2OC)cc1OC	/	5	/	2	/	/	/	/
O=C(COC(=O)c1ccc(Br)o1)NCc1ccccc1Cl	8	-4	0	4	18	5	/	/
SMILES	PAFAH1B2 inh	E coli Lon inh	PAFAH1B3 inh	Rin1 Abl inh	PAFAH2 FP inh	pPAFAH inh	Rin1 Abl conf	GFP quencher	others
O=C(O)CC1c2ccccc2CCN1S(=O)(=O)c1ccccc1 (configuration not stated)	/	-6	/	-1	/	0	/	/
COC(=O)c1ccc(OC)c(CSc2nnc(-c3ccc(C)cc3)o2)c1	3	9	-6	-5	-1	/	/	/
COc1cc(Br)c(C(=O)c2nccc3cc(OC)c(OC)cc23)cc1OC	20	-13	67*	6.0*	40*	14	3	0
CCN(CC)S(=O)(=O)c1cccc(C(=O)N/N=C/c2ccc(O)c(O)c2O)c1	14	7	17	18*	8	30*	15*	11*
COc1ccccc1/C=C/CN1CCC(Oc2ccc(C(=O)N3CCCCC3)cc2)CC1	-1	7	-6	10*	-5	3	8.4*	-1
CCOC(=O)CCCCC(=O)c1[nH]c(=O)[nH]c1CSc1nnc2c3ccccc3n(C(C)C)c2n1	2	-3	6	53*	-4	1	68*	1	GFP quench dose=>68
Cn1cccc1CC(=O)NNC(=S)Nc1ccc(F)cc1	13	-1	-3	-1	2	18	/	/
Cc1nnc(SCC(=O)Nc2ccc(C(N)=O)cc2)n1-c1ccccc1	1	-7	7	3	3	0	/	/
CN1CCN(c2ccc(CNC(=O)C3Cc4c(-c5ccccc5)ccnc4O3)cc2)CC1 (configuration not stated)	/	-19	/	8.1*	/	/	5	-1
CC(=O)Nc1cccc(-c2ccnc3c2CC(C)(C(=O)NCc2ccc(N(C)C)cc2)O3)c1 (configuration not stated)	/	2	/	6.7*	/	/	6	-2
N#Cc1ccc(Oc2ncccn2)cc1	1	5	0	-2	8	-2	/	/
Cc1cccc(C)c1NC(=O)COC(=O)c1ccc2c(c1)OCO2	2	2	-4	-3	28	5	/	/
Cc1ccc(C)c(S(=O)(=O)N2CCN(C(=O)c3ccc4ccccc4n3)CC2)c1	8	4	2	1	-3	3	/	/
CCOC(=O)N1CCN(S(=O)(=O)c2ccc(C(=O)NNc3nc4c(C)cccc4s3)cc2)CC1	8	-8	17	3	-13	19	/	/
